# Records with an inconclusive call do not appear. Values without a mark were called inactive. Calls follow the shape of the dose curve; as a rule, active = well fitted cell-killing curve with a large enough effect; inconclusive = small, poorly fitted or top-dose-only effect; inactive = flat fitted curve, though single readings scatter.
# Experiment: Cell Viability - NIH 3T3 (AID 541);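 also: plate controls were DMSO alone for no effect and tamoxifen positive control for full effect; nearly all actives have a fitted effect of over 25% in size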
# Conditions: NIH 3T3 cell viability, qHTS; activity change, negative = cytotoxicity: at 92.2 µM (top of the series)
# Excerpt: NIH Chemical Genomics Center [NCGC]
# NIH Molecular Libraries Screening Centers Network [MLSCN]
# National Institutes of Environmental Health Sciences [NIEHS]
# National Toxicology Program [NTP]
# We have developed a 1536-well cell-based assay for quantitative high throughput screening (qHTS) against a number of cell lines to determine in vitro cytotoxicity of small molecules. This particular assay uses the NIH 3T3 fibroblast cell line which is established from NIH Swiss mouse embryo.
# NCGC Assay Protocol Summary:
# The CellTiter-Glo luminescent cell viability assay (Promega) is a homogeneous method to measure the number of viable cells in culture. The end point readout of this assay is based on quantitation of intracellular ATP, an indicator of metabolic activity, using the luciferase reaction. Luciferase catalyzes the oxidation of beetle Luciferin to oxyluciferin and light in the presence of ATP. The luminescent signal is proportional to amount of ATP present.
# Using the CellTiter-Glo luminescent cell viability assay, the amount of cellular ATP was measured in the NIH 3T3 cell line with complete culture medium following compound treatment for 40 hours. The assay was performed in opaque white Kalypsys 1536-well plates. In the screen, tamoxifen and doxorubicin were used as positive controls. Library compounds were measured for their ability to cause acute toxicity in the cell line, as reflected by a decrease in intracellular ATP levels, in a concentration-dependent manner. […] AC50 values were determined from concentration-response data modeled with the standard Hill equation.
# qHTS protocol for CellTiter Glo NIH 3T3 cellular assay
# [Step] [Parameter] [Value] [Description]
# 1. Reagent; 5 uL; 1000 NIH 3T3 cells/well
# 2. Time; 5 hr; 37 °C incubation
# 4. Controls; 23 nL; Tamoxifen 0.34 uM to 100 uM & Doxorubicin 0.02 nM to 100 uM
# 5. Time; 40 hr; 37 °C incubation
# 6. Reagent; 5 uL; CellTiter Glo reagent
# 7. Time; 20 min; Room Temperature
# 8. Detection; Luminescence; Viewlux plate reader
# Keywords: cell viability, cytotoxicity, NIH 3T3 cell line, luminescence, NTPHTS, NTPHTS_NCGC, NIEHS, EPA, DSSTox, MLSMR, MLSCN, NIH Roadmap, qHTS, NCGC
row,SMILES,"activity change, negative = cytotoxicity [%]"
1,c1ccc2c(c1)ccc1ncccc12,-12.6
2,CNC(=O)c1ccccc1,-22.8
3,CC(=O)Nc1cccc(N)c1,-4.87
4,CC(C)CO,-8.3
5,CC(C)=CCl,4.89
6,C/C=C(/C)C#N,-7.7
7,O=C(O)CN(CC(=O)O)CC(=O)O,-10.4
8,CCCOCC(C)OCC(C)O (stereo not given),-19.3
9,Cc1c(C(=O)O)cccc1[N+](=O)[O-],2.82
10,C=CCOC(=O)COCCC(C)C,-20.7
11,COC(=O)CCCC(=O)OC,7.96
12,CCCCC=O,4.73
13,COc1ccc(N)c(C)c1,1.68
14,FC(F)(F)c1ccccc1Cl,-19.3
15,COc1ccc(N)c(OC)c1,-4.96
16,CC(C)Nc1ccccc1,-10.7
17,CC(C)(C)c1ccc(OCC2CO2)cc1 (stereo not given),-18.9
18,C=C(C)C1CC=C(C)C(OC(C)=O)C1 (stereo not given),0.0723
19,CCCCCCC=O,-13.4
20,CC1CCCO1 (stereo not given),-13.6

row,SMILES,"activity change, negative = cytotoxicity [%]"
1,Cc1ccc(C)c(N)c1,-15.5
2,Cc1nc2ccc(Cl)cc2[nH]1,-25.9
3,O=C(O)c1cc(Cl)cc(Cl)c1,-27.2
4,CSc1ccc(C=O)cc1,1.16
5,CC(=O)OCc1ccco1,-29.3
6,CN(C)CCCCl,-4.06
7,Cc1ccc(Cl)cc1N,-22.5
8,CCCCCCO,-4.27
9,OC(CCl)CCl,-4.93
10,Cc1cccc(C(=O)O)c1[N+](=O)[O-],1.26
11,C=Cc1ccccc1C=C,7.18
12,Fc1ccccc1,-15
13,BrC(Br)C(Br)Br,9.47
14,CC(=O)C1(C)CC2=C(CCCC2(C)C)CC1C (stereo not given),-21.8
15,COc1ccc(OC)cc1,12.9
16,O=C1OC(=O)c2cc([N+](=O)[O-])ccc21,-4.57
17,CCNS(=O)(=O)c1ccc(C)cc1,-29.3
18,CC/C(C)=N/O,8.57
19,Cc1ccccc1C(N)=O,-13.8
20,O=[N+]([O-])c1c(Cl)cc(Cl)cc1Cl,-0.967

# From PubChem BioAssay (NCATS)
